Shown are actives, neighbours in structure and some others; about 2.4% of the full set was active somewhere.
Pol beta inh: blocks human DNA polymerase beta activity. P06746. Pol beta primer extension/strand displacement, fluorescence kinetic. Potency, µM (series often up to 114 µM), hits mostly inhibitors. 340,000 tested, 1.3% active. AID 485314
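Reaction started by 50 nM substrate onto compound-treated Pol beta (10 nM, 15 min preincubation, room temperature); plates read at 0 min and 10 min. Normalized concentration-effect data fitted by four-parameter Hill equation.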
POLH inh: blocks human DNA polymerase eta activity; AID 588591; Q9Y253; 390,000 tested, 1.2% active; recombinant Pol eta, fluorescent DNA replication assay; Potency, µM (series often up to 114 µM), usual class: inhibitors
Target sequence (Q9Y253 whole entry, looked up): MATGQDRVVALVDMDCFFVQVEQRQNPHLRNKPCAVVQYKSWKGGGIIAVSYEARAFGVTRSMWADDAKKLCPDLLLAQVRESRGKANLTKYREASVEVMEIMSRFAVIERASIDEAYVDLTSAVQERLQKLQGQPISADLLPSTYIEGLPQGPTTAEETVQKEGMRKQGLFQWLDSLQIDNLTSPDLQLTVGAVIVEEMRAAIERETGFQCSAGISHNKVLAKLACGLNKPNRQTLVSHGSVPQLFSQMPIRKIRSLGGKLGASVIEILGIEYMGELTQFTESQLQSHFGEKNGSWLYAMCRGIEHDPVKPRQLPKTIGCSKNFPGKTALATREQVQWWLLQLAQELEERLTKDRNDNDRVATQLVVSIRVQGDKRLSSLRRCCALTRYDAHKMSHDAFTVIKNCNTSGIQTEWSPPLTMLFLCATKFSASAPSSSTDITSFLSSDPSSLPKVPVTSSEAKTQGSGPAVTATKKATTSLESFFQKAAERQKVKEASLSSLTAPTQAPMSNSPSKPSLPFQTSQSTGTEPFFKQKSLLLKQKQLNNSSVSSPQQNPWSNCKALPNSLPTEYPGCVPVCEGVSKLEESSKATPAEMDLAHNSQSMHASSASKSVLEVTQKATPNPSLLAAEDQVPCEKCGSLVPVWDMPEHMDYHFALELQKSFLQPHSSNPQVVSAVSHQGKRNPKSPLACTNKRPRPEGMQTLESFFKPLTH
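Pol eta (10 nM) was preincubated with compounds for 15 min at room temperature, after which fluorescent replication substrate (50 nM final) was added to start the reaction. Fluorescence was read kinetically at 0 and 10 min.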
POLI inh: DNA polymerase iota (human) inhibition; 390,000 tested, 1% active; Potency, µM (doses to about 115 µM), actives largely listed as inhibitors; Q9UNA4; Pol iota fluorescent replication assay, 10 min
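Fluorescent replication assay read twice, at 0 min and 10 min after adding 50 nM (final) substrate. Enzyme (10 nM) and compounds were first incubated 15 min at room temperature; enzyme-free buffer wells were negative controls.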
GLS inhibitor: glutaminase GLS (human) inhibition; GLS enzymatic activity, qHTS titration; Potency, µM (highest dose often 45.5 µM), actives largely listed as inhibitors; O94925; 410,000 tested, 0.21% active
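hKGA; 45 mM KH2PO4 pH 8.2 + 0.02% Tween-20; cpd via pin tool; 1 mM Gln soln; GluOx/HRP/Amplex Red; RT 30 min; fluor. t0 & final.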
GCN5L2 inh: GCN5L2 (KAT2A) acetyltransferase inhibition; Q92830; GCN5L2 HAT assay, ThioGlo1 CoA-SH fluorescence; Potency, µM (series often up to 58.9 µM), most hits filed as inhibitors; 390,000 tested, 0.21% active; AID 504327
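qHTS, 1536-well. 20nM enzyme, pH 7.5 HEPES/EDTA/Tween-20 buffer; 15 min compound preinc., RT. Start: 75uM H3(1-25), 70uM AcCoA, 50uM ThioGlo1. Read Ex340/Em540 at t=0 (autofluorescence flag) and t=20 min.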
Pol kappa inh: blocks human DNA polymerase kappa activity | Potency, µM (series often up to 107 µM), usual class: inhibitors | 400,000 tested, 0.53% active | Q9UBT6 | purified Pol kappa, fluorescent DNA synthesis assay, 10 min
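Inhibition of 10 nM Pol kappa is measured by a fluorescent read-out at 0 and 10 min following addition of 50 nM substrate (final), with a 15-min room-temperature compound preincubation.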
Large screens that a line does not name were inactive. Calls follow the shape of the dose curve; as a rule, active = well fitted inhibition curve with a large enough effect; inconclusive = small, poorly fitted or top-dose-only effect, or another doubt; inactive = no such curve, though single readings can be large or run the other way.

COc1ccc(NC(=O)COC(=O)c2cc3c(s2)CCC3)cc1	POLH inh 45µM, POLI inh 32µM, Pol kappa inh inconclusive (no result: Pol beta inh)
COc1nc(N)nc(NC(=O)c2cccs2)c1N=O	POLI inh 28µM (no result: Pol beta inh, GCN5L2 inh)
Cc1c(C(N)=O)nnn1-c1ccc(Br)cc1	none
O=c1/c(=C/c2ccccn2)sc2nc3ccccc3n12	Pol beta inh inconclusive, POLH inh inconclusive
Cc1cccc(-n2c(=O)c3c4c(sc3n3c(C)nnc23)CCCC4)c1	none
CC(=O)C1=C(c2ccccc2)NC(=O)NC1c1ccc(O)c(O)c1 (stereo unspecified)	Pol beta inh 4µM, POLH inh inconclusive, POLI inh 40µM, GLS inhibitor 10µM, Pol kappa inh 79µM
O=c1c(-c2cc(F)cc(F)c2)nc2cnc(N3CCNCC3)nc2n1Cc1ccc(F)cc1	none (no result: Pol beta inh, POLH inh, POLI inh, GLS inhibitor)
Cc1ccc(NC(=O)CN(C)C(=O)c2ccc(OCc3cn4ccccc4n3)cc2)cc1	POLI inh inconclusive (no result: Pol beta inh)
O=C(O)C1C(c2ccccc2)C(C(=O)OCCCO)C1c1ccccc1 (stereo unspecified)	none
O=[N+]([O-])c1cc(C(F)(F)F)cc([N+](=O)[O-])c1Sc1n[nH]c(C(F)(F)F)n1	POLI inh 25.1µM
CO[C@H]1C[C@@H]2CC[C@@H](C)[C@@](O)(O2)C(=O)C(=O)N2CCCC[C@H]2C(=O)O[C@H]([C@H](C)C[C@@H]2CC[C@@H](OCCO)[C@H](OC)C2)CC(=O)[C@H](C)/C=C(\C)[C@@H](O)[C@@H](OC)C(=O)[C@H](C)C[C@H](C)/C=C/C=C/C=C/1C	none (no result: Pol beta inh, POLH inh, POLI inh)
NC(=O)c1ccc(NC(=O)COC(=O)c2cc3c(s2)CCC3)cc1	POLH inh 11µM, POLI inh 79µM, Pol kappa inh inconclusive (no result: Pol beta inh)
O=C(NN1C(=O)c2ccc3c4c(ccc(c24)C1=O)CC3)c1ccc(Br)cc1	Pol kappa inh inconclusive
N#Cc1cccc(S(=O)(=O)N2CCN(c3nc(-c4cccs4)nc4ccccc34)CC2)c1	none (no result: Pol beta inh, POLH inh, GLS inhibitor, GCN5L2 inh)
OC[C@H]1O[C@@H](n2cnc3c2NC=NC[C@H]3O)C[C@@H]1O	none (no result: Pol beta inh, POLH inh, POLI inh, GCN5L2 inh, Pol kappa inh)
O=C(COc1cccc2cccnc12)N/N=C/c1ccccc1O	Pol beta inh 32µM
COc1ccc(Cn2nnnc2CN(Cc2cc3cc(C)ccc3[nH]c2=O)C2CCCC2)cc1	none
O=C(O)c1ccc(N2C(=O)CSC2=S)cc1	POLI inh inconclusive, Pol kappa inh 79.4µM (no result: Pol beta inh, GCN5L2 inh)
CCc1cccc(NC(=O)Cn2c(=O)n(CC3CCC(C(=O)NC)CC3)c(=O)c3sccc32)c1 (stereo unspecified)	none
COc1cc(CN2CCN(Cc3ccc(C)cc3)C(CCO)C2)cc(OC)c1O (stereo unspecified)	GLS inhibitor 7.08µM
Cc1cc(Cl)ccc1NC(=O)CN1C(=O)C(=O)c2ccccc21	Pol beta inh inconclusive
Cc1ccc(-c2cc(C(=O)N/N=C/c3ccoc3)c3ccccc3n2)cc1	none
COc1cc(C(=O)Nc2nonc2-c2ccc(Cl)cc2)cc(OC)c1OC	none
COc1cc2nc(CCc3nc4cc(OC)c(OC)cc4[nH]3)[nH]c2cc1OC	POLI inh 2.5µM, Pol kappa inh 3.2µM (no result: Pol beta inh, POLH inh, GLS inhibitor, GCN5L2 inh)
COc1cc(OC)c(OC)cc1/C=N/Nc1ncnc2c1[nH]c1ccccc12	none
CC(=O)Nc1ccc(S(=O)(=O)O)c2cc(S(=O)(=O)O)c(N=Nc3ccc(N=Nc4ccc(S(=O)(=O)O)cc4)c4ccc(S(=O)(=O)O)cc34)c(O)c12	POLI inh 3.16µM, Pol kappa inh 1.41µM (no result: Pol beta inh, POLH inh, GLS inhibitor, GCN5L2 inh)
CN1C(=O)C(C)(C)c2cc(S(=O)(=O)N3CCN(c4ccc(F)cc4)CC3)ccc21	none
COc1ccc(-c2nc(SCC(=O)Nc3ccc4c(c3)OCCO4)c(-c3ccc(F)cc3)[nH]2)cc1	Pol beta inh 39.8µM, POLI inh inconclusive
O=C(CSc1nc(O)cc(=O)n1-c1ccccc1)Nc1ccc2c3c(cccc13)CC2	Pol beta inh 35µM, POLI inh inconclusive
O=C(Nc1cccc2ccccc12)NC1CCCCC1	none
CN(C)c1ccc(/C=C2/CCCc3c2nc2ccccc2c3C(=O)O)cc1	POLI inh inconclusive, Pol kappa inh 79µM (no result: Pol beta inh, POLH inh, GLS inhibitor, GCN5L2 inh)
Cc1cc(O)c(C=O)c2c1C(=O)Oc1c(C)c(O)c3c(c1O2)C(O)OC3=O (stereo unspecified)	GCN5L2 inh 35µM, Pol kappa inh 10µM (no result: Pol beta inh, POLH inh, POLI inh, GLS inhibitor)
